# The full list was thinned out, with the strongest signals kept by preference.
# B1: OS9 (Arabidopsis thaliana) (protein)
# chain: MRGSHHHHHHGMASMTGGQQMGRDLYDDDDKSRLQIFPAHLVGTFSRNNREPKYKIEFLPEDSPFHPGDNLESMVMLDKHGNRFLCYLPKEEKATSGWTSSQQNISTVMMETQQLVKLKTPDELLQPLSEKCLFRQEGWWSYEFCHQKYVRQLHVEDENKIVQEFFLGTFDPEATAAFNQTVSDASTDASQRYHSHVYTNGTTCDLTGSPREVEVRFVCAETRAMVTSITELSTCKYALTVQCPTLCKHPLFQLEKPVSHTIHCNAIPVEEDATRNKEEQAVDESPKMIADS
# Columns and labels:
# Experiment in all cases: glycan array binding signal (z-score within array); higher = stronger binding
# Details in all cases: glycan notation: IUPAC condensed, linker removed
# Fuc(a1-2)Gal(b1-3)GlcNAc = biological target: Fuc(a1-2)Gal(b1-3)GlcNAc
# In short: (§1)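 Negative Z-scores can be read as non-binding. The Z-score is calculated within each array and then averaged across arrays of one protein sequence at different concentrations or buffers and across linkers. Arrays, 3228 in all, were curated from the Consortium for Functional Glycomics database and kept only where the protein sequence was available.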
# [1] = biological target: Fuc(a1-2)Gal(b1-3)GlcNAc(b1-3)[Gal(b1-4)GlcNAc(b1-6)]Gal(b1-4)Glc
# In short: as §1
# [2] = biological target: Fuc(a1-2)Gal(b1-4)[Fuc(a1-3)]GlcNAc(b1-2)Man(a1-3)[Fuc(a1-2)Gal(b1-4)[Fuc(a1-3)]GlcNAc(b1-2)Man(a1-6)]Man(b1-4)GlcNAc(b1-4)[Fuc(a1-6)]GlcNAc
# In short: as §1
# [3] = biological target: Fuc(a1-2)Gal(b1-4)[Fuc(a1-3)]GlcNAc(b1-3)Gal(b1-4)[Fuc(a1-3)]GlcNAc(b1-3)Gal(b1-4)[Fuc(a1-3)]GlcNAc
# In short: as §1
# [4] = biological target: Fuc(a1-2)[Gal(a1-3)]Gal(b1-4)GlcNAc(b1-2)Man(a1-3)[Fuc(a1-2)[Gal(a1-3)]Gal(b1-4)GlcNAc(b1-2)Man(a1-6)]Man(b1-4)GlcNAc(b1-4)GlcNAc
# In short: as §1
# [5] = biological target: Fuc(a1-2)[Gal(a1-3)]Gal(b1-4)GlcNAc(b1-6)GalNAc
# In short: as §1
# [6] = biological target: Fuc(a1-2)[GalNAc(a1-3)]Gal(b1-4)GlcNAc
# In short: as §1
# [7] = biological target: Fuc(a1-3)[Gal(b1-4)]GlcNAc(b1-3)Gal(b1-4)[Fuc(a1-3)]GlcNAc(b1-3)Gal(b1-4)[Fuc(a1-3)]GlcNAc
# In short: as §1
# [8] = biological target: Fuc(a1-3)[Gal(b1-4)]GlcNAc6S
# In short: as §1
# [9] = biological target: Fuc(a1-3)[Gal3S(b1-4)]GlcNAc
# In short: as §1
# [10] = biological target: Fuc(a1-3)[Gal3S(b1-4)]GlcNAc6S
# In short: as §1
# [11] = biological target: Fuc(a1-3)[GalNAc(b1-4)]GlcNAc
# In short: as §1
# Gal(a1-3)Gal(b1-4)GlcNAc = biological target: Gal(a1-3)Gal(b1-4)GlcNAc
# In short: as §1
# [12] = biological target: Gal(a1-3)Gal(b1-4)GlcNAc(b1-6)GalNAc
# In short: as §1
# Gal(a1-4)Gal(b1-4)Glc = biological target: Gal(a1-4)Gal(b1-4)Glc
# In short: as §1
# Gal(b1-3)GalNAc = biological target: Gal(b1-3)GalNAc
# In short: as §1
# Gal(b1-3)GalNAc(b1-3)Gal = biological target: Gal(b1-3)GalNAc(b1-3)Gal
# In short: as §1
# [13] = biological target: Gal(b1-3)GlcNAc(a1-3)Gal(b1-4)GlcNAc
# In short: as §1
# [14] = biological target: Gal(b1-3)GlcNAc(b1-2)Man(a1-3)[Gal(b1-3)GlcNAc(b1-2)Man(a1-6)]Man(b1-4)GlcNAc(b1-4)[Fuc(a1-6)]GlcNAc
# In short: as §1
# [15] = biological target: Gal(b1-3)GlcNAc(b1-3)Gal(b1-4)GlcNAc(b1-3)Gal(b1-4)GlcNAc(b1-2)[Gal(b1-3)GlcNAc(b1-3)Gal(b1-4)GlcNAc(b1-3)Gal(b1-4)GlcNAc(b1-6)]Man(a1-6)[Gal(b1-3)GlcNAc(b1-3)Gal(b1-4)GlcNAc(b1-3)Gal(b1-4)GlcNAc(b1-2)Man(a1-3)]Man(b1-4)GlcNAc(b1-4)[Fuc(a1-6)]GlcNAc
# In short: as §1
# [16] = biological target: Gal(b1-3)GlcNAc(b1-6)[Gal(b1-3)]GalNAc
# In short: as §1
# [17] = biological target: Gal(b1-3)[Fuc(a1-4)]GlcNAc(b1-2)Man(a1-3)[Gal(b1-3)[Fuc(a1-4)]GlcNAc(b1-2)Man(a1-6)]Man(b1-4)GlcNAc(b1-4)[Fuc(a1-6)]GlcNAc
# In short: as §1
# [18] = biological target: Gal(b1-4)GlcNAc(b1-2)[Gal(b1-4)GlcNAc(b1-6)]Man(a1-6)[GlcNAc(b1-4)][Gal(b1-4)GlcNAc(b1-2)Man(a1-3)]Man(b1-4)GlcNAc(b1-4)GlcNAc
# In short: as §1
# [19] = biological target: Gal(b1-4)GlcNAc(b1-3)Gal(b1-4)GlcNAc(b1-3)Gal(b1-4)GlcNAc(b1-3)Gal(b1-4)GlcNAc(b1-3)Gal(b1-4)GlcNAc(b1-3)Gal(b1-4)GlcNAc(b1-2)Man(a1-3)[Gal(b1-4)GlcNAc(b1-3)Gal(b1-4)GlcNAc(b1-3)Gal(b1-4)GlcNAc(b1-3)Gal(b1-4)GlcNAc(b1-3)Gal(b1-4)GlcNAc(b1-3)Gal(b1-4)GlcNAc(b1-2)Man(a1-6)]Man(b1-4)GlcNAc(b1-4)GlcNAc
# In short: as §1
# [20] = biological target: Gal(b1-4)GlcNAc(b1-3)[Gal(b1-4)GlcNAc(b1-6)]Gal(b1-4)GlcNAc
# In short: as §1
# Gal3S(b1-4)Glc6S = biological target: Gal3S(b1-4)Glc6S
# In short: as §1
# GalNAc(a1-3)Gal = biological target: GalNAc(a1-3)Gal
# In short: as §1
# GalNAc(b1-3)GalNAc = biological target: GalNAc(b1-3)GalNAc
# In short: as §1
# GalNAc(b1-4)Gal(b1-4)Glc = biological target: GalNAc(b1-4)Gal(b1-4)Glc
# In short: as §1
# [21] = biological target: GalNAc(b1-4)GlcNAc(b1-2)Man
# In short: as §1
# Glc(a1-4)Glc = biological target: Glc(a1-4)Glc
# In short: as §1
# Glc(a1-6)Glc(a1-6)Glc = biological target: Glc(a1-6)Glc(a1-6)Glc
# In short: as §1
# [22] = biological target: GlcNAc(b1-2)[GlcNAc(b1-4)]Man(a1-3)[GlcNAc(b1-4)][GlcNAc(b1-2)[GlcNAc(b1-6)]Man(a1-6)]Man(b1-4)GlcNAc(b1-4)GlcNAc
# In short: as §1
# [23] = biological target: GlcNAc(b1-3)Gal(b1-4)GlcNAc(b1-3)Gal(b1-4)GlcNAc(b1-2)Man(a1-3)[GlcNAc(b1-3)Gal(b1-4)GlcNAc(b1-3)Gal(b1-4)GlcNAc(b1-2)Man(a1-6)]Man(b1-4)GlcNAc(b1-4)[Fuc(a1-6)]GlcNAc
# In short: as §1
# [24] = biological target: GlcNAc(b1-3)Gal(b1-4)GlcNAc(b1-6)[Gal(b1-3)]GalNAc
# In short: as §1
# GlcNAc(b1-3)Man = biological target: GlcNAc(b1-3)Man
# In short: as §1
# [25] = biological target: GlcNAc(b1-4)[GlcNAc(b1-6)]GalNAc
# In short: as §1
# Kdn(a2-3)Gal(b1-4)Glc = biological target: Kdn(a2-3)Gal(b1-4)Glc
# In short: as §1
# [26] = biological target: Man(a1-2)Man(a1-3)[Man(a1-2)Man(a1-6)]Man
# In short: as §1
# Man(a1-3)[Man(a1-6)]Man = biological target: Man(a1-3)[Man(a1-6)]Man
# In short: as §1
# [27] = biological target: Neu5Ac(a2-3)Gal(b1-3)GlcNAc(b1-3)GalNAc
# In short: as §1
# [28] = biological target: Neu5Ac(a2-6)Gal(b1-4)GlcNAc(b1-2)Man(a1-3)Man(b1-4)GlcNAc(b1-4)GlcNAc
# In short: as §1
# [29] = biological target: Neu5Ac(a2-6)Gal(b1-4)GlcNAc(b1-2)Man(a1-3)[Neu5Ac(a2-6)Gal(b1-4)GlcNAc(b1-2)Man(a1-6)]Man(b1-4)GlcNAc(b1-4)GlcNAc
# In short: as §1
# [30] = biological target: Neu5Ac(a2-8)Neu5Ac(a2-3)Gal(b1-3)GalNAc(b1-4)[Neu5Ac(a2-8)Neu5Ac(a2-3)]Gal(b1-4)Glc
# In short: as §1
# [31] = biological target: Neu5Ac(a2-8)Neu5Ac(a2-3)[Gal(b1-3)GalNAc(b1-4)]Gal(b1-4)Glc
# In short: as §1
# Neu5Gc(a2-3)Gal(b1-4)Glc = biological target: Neu5Gc(a2-3)Gal(b1-4)Glc
# In short: as §1
binder,measurement,setting,value
B1,glycan array binding signal (z-score),Fuc(a1-2)Gal(b1-3)GlcNAc,-0.466
same,glycan array binding signal (z-score),[1],2.66
same,glycan array binding signal (z-score),[2],-0.608
same,glycan array binding signal (z-score),[3],4.22
same,glycan array binding signal (z-score),[4],3.36
same,glycan array binding signal (z-score),[5],0.051
same,glycan array binding signal (z-score),[6],-0.828
same,glycan array binding signal (z-score),[7],-0.881
same,glycan array binding signal (z-score),[8],3.45
same,glycan array binding signal (z-score),[9],1.51
same,glycan array binding signal (z-score),[10],-0.706
same,glycan array binding signal (z-score),[11],0.056
same,glycan array binding signal (z-score),Gal(a1-3)Gal(b1-4)GlcNAc,-0.724
same,glycan array binding signal (z-score),[12],0.243
same,glycan array binding signal (z-score),Gal(a1-4)Gal(b1-4)Glc,2.7
same,glycan array binding signal (z-score),Gal(b1-3)GalNAc,-0.097
same,glycan array binding signal (z-score),Gal(b1-3)GalNAc(b1-3)Gal,3.02
same,glycan array binding signal (z-score),[13],-1.06
same,glycan array binding signal (z-score),[14],-0.157
same,glycan array binding signal (z-score),[15],2.88
same,glycan array binding signal (z-score),[16],0.651
same,glycan array binding signal (z-score),[17],7.5
same,glycan array binding signal (z-score),[18],-0.016
same,glycan array binding signal (z-score),[19],0.798
same,glycan array binding signal (z-score),[20],1.43
same,glycan array binding signal (z-score),Gal3S(b1-4)Glc6S,0.366
same,glycan array binding signal (z-score),GalNAc(a1-3)Gal,-0.979
same,glycan array binding signal (z-score),GalNAc(b1-3)GalNAc,0.839
same,glycan array binding signal (z-score),GalNAc(b1-4)Gal(b1-4)Glc,2.57
same,glycan array binding signal (z-score),[21],3.58
same,glycan array binding signal (z-score),Glc(a1-4)Glc,1.98
same,glycan array binding signal (z-score),Glc(a1-6)Glc(a1-6)Glc,-0.542
same,glycan array binding signal (z-score),[22],0.258
same,glycan array binding signal (z-score),[23],-0.144
same,glycan array binding signal (z-score),[24],0.094
same,glycan array binding signal (z-score),GlcNAc(b1-3)Man,0.127
same,glycan array binding signal (z-score),[25],-0.3
same,glycan array binding signal (z-score),Kdn(a2-3)Gal(b1-4)Glc,0.473
same,glycan array binding signal (z-score),[26],0.462
same,glycan array binding signal (z-score),Man(a1-3)[Man(a1-6)]Man,-0.078
same,glycan array binding signal (z-score),[27],0.474
same,glycan array binding signal (z-score),[28],6.74
same,glycan array binding signal (z-score),[29],-0.5
same,glycan array binding signal (z-score),[30],-0.384
same,glycan array binding signal (z-score),[31],1.47
same,glycan array binding signal (z-score),Neu5Gc(a2-3)Gal(b1-4)Glc,-1.01

# From the supplement of paper PMC8728848
